{
  "source": "PubChem BioAssay (NCATS)",
  "note": "Inconclusive results are not listed. A call without a number means that no potency is given here. Activity calls are given as the source filed them. Calls come from the whole dose curve; as a rule, active = well fitted inhibition curve with a large enough effect in the repeat runs; inconclusive = weak or mixed curves; inactive = flat fitted curve, though single readings scatter. Potency is the fitted concentration of half-maximal effect.",
  "data": [
    {"target": "Cytochrome P450 2D6 (Homo sapiens) (UniProt P10635)", "sequence (P10635 whole entry, looked up)": "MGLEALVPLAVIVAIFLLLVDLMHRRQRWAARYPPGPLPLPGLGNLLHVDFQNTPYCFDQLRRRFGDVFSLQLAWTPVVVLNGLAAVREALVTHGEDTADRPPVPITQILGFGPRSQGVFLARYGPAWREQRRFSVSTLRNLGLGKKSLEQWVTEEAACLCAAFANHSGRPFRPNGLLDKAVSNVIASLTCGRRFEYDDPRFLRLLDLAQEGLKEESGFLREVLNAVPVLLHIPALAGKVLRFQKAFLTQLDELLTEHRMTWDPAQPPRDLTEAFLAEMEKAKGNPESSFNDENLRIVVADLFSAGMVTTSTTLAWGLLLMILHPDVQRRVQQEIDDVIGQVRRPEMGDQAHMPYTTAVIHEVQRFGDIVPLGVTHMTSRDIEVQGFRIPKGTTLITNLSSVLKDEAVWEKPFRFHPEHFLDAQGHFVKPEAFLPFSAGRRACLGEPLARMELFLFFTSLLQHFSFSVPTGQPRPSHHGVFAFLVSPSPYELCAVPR", "assay": "Cytochrome P450 family 2 subfamily D member 6 (CYP2D6) small molecule antagonists: luciferase biochemical (cell-free) qHTS assay (AID 1645840); note: nearly all actives have a fitted effect of over 55% in size", "settings": "P450-Glo CYP2D6 enzyme, luciferin luminescence, 1 h; series mostly up to 57.4 µM", "protocol": "National Center for Advancing Translational Sciences [NCATS] Assay Overview: Cytochrome P450 (CYP) enzymes are membrane-bound hemeproteins that play a key role in metabolism of drugs and xenobiotics. Assaying the effect of chemicals on CYP isozymes is useful to minimize the adverse drug reactions and toxicities in drug development process. Chemical compounds were tested for their effect on CYP enzyme activities by using P450-Glo (TM) screening systems (Promega Corporation, Madison, WI). These systems provide a luminescent method containing proluciferin substrates and are converted to luciferin products by CYP isozymes. The luciferin products formed are detected with a luciferin detection reagent, and the amount of light produced is proportional to CYP activity. P450-Glo (TM) CYP2D6 screening system (Catalog. No. V9890) was used to detect the compounds that interfere in CYP2D6 activity.\nAssay Protocol Summary: Two ul of enzyme-substrate mix was dispensed into medium binding white/solid 1536-well plates (Greiner Bio-One North America Inc., Monroe, NC) using a Flying Reagent Dispenser (FRD, Aurora Discovery, San Diego, CA). […] The assay plates were incubated at room temperature for 10 min. Then 2 ul of NADPH regeneration solution was added to each well of the assay plates using an FRD and incubated at room temperature for 1 h. The reaction was stopped by adding 4 ul of detection reagent using an FRD and after 20 min incubation at room temperature, the luminescence signal was measured using a ViewLux plate reader (Perkin Elmer, Shelton, CT). Data were expressed as relative luminescence units.", "values": [
      {"smiles": "COc1c(C)c2c(c(O)c1C/C=C(\\C)CCC(=O)O)C(=O)OC2", "Potency": "inactive"},
      {"smiles": "CC1=C(C(=O)OC(C)C)C(c2cccc([N+](=O)[O-])c2)C(C(=O)OC2CN(C(c3ccccc3)c3ccccc3)C2)=C(N)N1", "note": "(stereo not given)", "Potency": "9.77 µM (active)"},
      {"smiles": "CN(C/C=C/c1ccccc1)Cc1cccc2ccccc12", "Potency": "0.347 µM (active)"},
      {"smiles": "CN(C)CCOc1ccccc1Cc1ccccc1", "Potency": "1.95 µM (active)"},
      {"smiles": "C=C(CC)C(=O)c1ccc(OCC(=O)O)c(Cl)c1Cl", "Potency": "inactive"},
      {"smiles": "CCOc1ccc2nc3cc(N)ccc3c(N)c2c1", "Potency": "15.5 µM (active)"},
      {"smiles": "Cc1ccnc(NS(=O)(=O)c2ccc(N)cc2)n1", "Potency": "inactive"},
      {"smiles": "CC[N+](CC)(CCNC(=O)C(=O)NCC[N+](CC)(CC)Cc1ccccc1Cl)Cc1ccccc1Cl", "Potency": "15.5 µM (active)"},
      {"smiles": "CN(C(=O)CN(CCO)CC(=O)N(C)C(C)(C)Cc1ccccc1)C(C)(C)Cc1ccccc1", "Potency": "1.38 µM (active)"},
      {"smiles": "CC(=O)Nc1c(I)cc(I)c(C(=O)O)c1I", "Potency": "19.5 µM (active)"},
      {"smiles": "C[C@H]1C[C@H]2[C@@H]3CCC4=CC(=O)C=C[C@]4(C)[C@@]3(Cl)[C@@H](O)C[C@]2(C)[C@@]1(O)C(=O)CO", "Potency": "15.5 µM (active)"},
      {"smiles": "CC1(C)O[C@@H]2C[C@H]3[C@@H]4C[C@H](F)C5=CC(=O)CC[C@]5(C)[C@H]4[C@@H](O)C[C@]3(C)[C@]2(C(=O)CO)O1", "Potency": "inactive"},
      {"smiles": "CCN1CCCC1=O", "Potency": "inactive"},
      {"smiles": "C[C@H](O)C(=O)Nc1c(I)c(C(=O)NC(CO)CO)c(I)c(C(=O)NC(CO)CO)c1I", "Potency": "inactive"},
      {"smiles": "C[C@]12CCC(=O)C=C1CC[C@H]1[C@@H]3CC[C@](O)(C(=O)CO)[C@@]3(C)C[C@H](O)[C@@]12F", "Potency": "inactive"},
      {"smiles": "CCOc1ccc(NC(=O)CC(C)O)cc1", "note": "(stereo not given)", "Potency": "inactive"},
      {"smiles": "CCOc1ccc(Cc2nccc3cc(OCC)c(OCC)cc23)cc1OCC", "Potency": "13.8 µM (active)"},
      {"smiles": "O=c1[nH]c(=O)n([C@H]2C[C@H](O)[C@@H](CO)O2)cc1C(F)(F)F", "Potency": "inactive"},
      {"smiles": "C[C@]12C=CC(=O)C=C1[C@@H](F)C[C@@H]1[C@@H]2[C@@H](O)C[C@@]2(C)[C@H]1CC[C@]2(O)C(=O)CO", "Potency": "inactive"},
      {"smiles": "NCCC(O)(P(=O)(O)O)P(=O)(O)O", "Potency": "inactive"},
      {"smiles": "O=C(CCCN1CCC(O)(c2ccc(Br)cc2)CC1)c1ccc(F)cc1", "Potency": "2.75 µM (active)"},
      {"smiles": "CN(C)C(=S)SC(=S)N(C)C", "Potency": "inactive"},
      {"smiles": "N[C@H](CO)C(=O)O", "Potency": "inactive"},
      {"smiles": "CCCCCCc1ccc(O)cc1O", "Potency": "4.9 µM (active)"},
      {"smiles": "NC[C@H]1O[C@H](O[C@H]2[C@H](O[C@@H]3O[C@H](CO)[C@@H](O)[C@H]3O)C(O)[C@H](N)C[C@@H]2N)[C@H](N)[C@@H](O)[C@@H]1O", "note": "(stereo not given in full)", "activity change, negative = inhibition": "6.46% [at 11.5 µM] (inactive)"},
      {"smiles": "CN1CCN(CCCN2c3ccccc3Sc3ccc(S(=O)(=O)N(C)C)cc32)CC1", "Potency": "11 µM (active)"},
      {"smiles": "OC[C@@H](O)[C@@H](O[C@@H]1O[C@H](CO)[C@H](O)[C@H](O)[C@H]1O)[C@H](O)[C@@H](O)CO", "Potency": "inactive"},
      {"smiles": "C[n+]1c2cc(N)ccc2cc2ccc(N)cc21", "note": "(tested in a mixture with another compound)", "Potency": "11 µM (active)"},
      {"smiles": "CCCCCCC[N+](CC)(CC)CCCCc1ccc(Cl)cc1", "Potency": "0.0977 µM (active)"},
      {"smiles": "CC1(C)OC[C@@H](COC(=O)CCc2ccc(OC[C@@H](O)CNCCNC(=O)N3CCOCC3)cc2)O1", "Potency": "inactive"},
      {"smiles": "CC(O)C(=O)O", "note": "(stereo not given)", "Potency": "12.3 µM (active)"},
      {"smiles": "CCN(CCCc1ccccc1)CCCc1ccccc1", "Potency": "1.23 µM (active)"},
      {"smiles": "C=C1C(=C/C=C2\\CCC[C@]3(C)[C@@H]([C@H](C)/C=C/[C@@H](O)C4CC4)CC[C@@H]23)C[C@@H](O)C[C@@H]1O", "Potency": "24.5 µM (active)"},
      {"smiles": "CCCCc1nc(Cl)c(CO)n1Cc1ccc(-c2ccccc2-c2nn[nH]n2)cc1", "Potency": "inactive"},
      {"smiles": "COc1cccc2c1C(=O)c1c(O)c3c(c(O)c1C2=O)C[C@@](O)(C(C)=O)C[C@@H]3O[C@H]1C[C@H](N)[C@H](O)[C@H](C)O1", "Potency": "13.8 µM (active)"},
      {"smiles": "O=c1ccc2ccccc2o1", "Potency": "inactive"},
      {"smiles": "CCN(CC)CCNC(=O)COc1ccc(Cl)cc1", "Potency": "13.8 µM (active)"},
      {"smiles": "CC(O)(P(=O)(O)O)P(=O)(O)O", "Potency": "inactive"},
      {"smiles": "CC[C@@H](CO)NCCN[C@@H](CC)CO", "Potency": "inactive"},
      {"smiles": "COc1cccc(OC)c1C(=O)N[C@@H]1C(=O)N2[C@@H]1SC(C)(C)[C@@H]2C(=O)O", "Potency": "inactive"}
    ]}
  ]
}
